Measured values reported in the supplement of paper PMC9477273.

Tested on: DRIVER-selected RNA biosensor (aptazyme) pool
Assay: maximum fold change of ribozyme cleavage across biosensor pool versus no-compound control; higher = stronger biosensor response (ligand inhibits cleavage)
Settings: 10 µM
Procedure, shortened: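 Values are the maximum fold change of cleavage over all biosensors in a CleaveSeq assay, defined as the cleaved:uncleaved read-fraction ratio against a no-compound condition after correction with reference sequences. The 1,730 array-resynthesized ribozyme biosensors were T7-transcribed for 15–30 min at 37°C with 9 mM rNTPs and a single compound at 10 µM final, then reverse-transcribed at 50°C. Read counts came from Illumina sequencing of PCR-barcoded cleaved and uncleaved products.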

| Compound | maximum fold change |
| --- | --- |
| Cc1ccc(-c2noc(CCC(=O)Nc3cc(C)ccn3)n2)cc1 | 2.17 |
| Cc1ccc(S(=O)(=O)NC(CC(=O)O)c2cccs2)cc1 (configuration not stated) | 2.72 |
| CN(Cc1ccccc1)C(=O)CCc1nc(CN2CCN(C(=O)c3noc4c3CCCC4)CC2)no1 | 4.1 |
| COc1ccc2c(c1)c(C(=O)O)c(C)n2CCc1ccc(OC)c(OC)c1 | 2.38 |
| CCOC(=O)c1c(C)c(C(=O)N(CC)C2CCCCC2)c(C)n1C | 2.31 |
| c1cc(-c2nc3cc(Oc4ccc5[nH]c(-c6ccncc6)nc5c4)ccc3[nH]2)ccn1 | 14.3 |
| O=S(=O)(NCc1ccccn1)c1ccc(Br)cc1Br | 1.99 |
| N#C/C(=Cc1c(Oc2cccc(c2)C)nc2n(c1=O)cccc2)/c1nc2c([nH]1)cccc2 | 7.83 |
| CCc1nc2ccc(C(=O)NCCc3ccco3)cc2nc1CC | 2.69 |
| O=C1NC2(CCCCC2)N(C(=O)c2ccc(Cl)cc2)C2=C1CCCC2 | 2.89 |
| Cc1ccc(CNc2nc3ccc(C)cc3n3cnnc23)cc1 | 2.77 |
| CC1=C(c2ccc(C)cc2)S(=O)(=O)N=C1NCCCN1CCc2ccccc2C1 | 3.69 |
| COc1ccc(S(=O)(=O)Nc2cccnc2)cc1 | 2.43 |
| COc1cc(-c2nc3n(n2)C(c2ccncc2)C(C(N)=O)=C(C)N3)cc(OC)c1OC (configuration not stated) | 2.35 |
| COc1ccc(/C=C2N=C(c3ccc(Cl)c(Cl)c3)OC2=O)cc1 | 2.84 |
| c1cncc(-c2nc3cc(Oc4ccc5[nH]c(-c6cccnc6)nc5c4)ccc3[nH]2)c1 | 12.5 |
| Cc1ccc(C)c(Cn2c(C)c(CNCc3ccc(Cl)cc3)c(C(=O)O)c2C)c1 | 2.54 |
